# ± gives the standard deviation of the averaged measurements.
# Legend:
# Experiment in all cases: promoter activity interaction Z-score (Lux/OD deviation from empty-vector control); higher = stronger promoter induction by the compound
# [1] = tested on: E. coli BW25113 acrABp lux reporter
# How it was run: (§1)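 Reporter strains of E. coli BW25113 grew at 37°C in 40 µl LB Lennox in 384-well plates. Readings of OD600 and luminescence were taken every 30 min over 12 h, integrated over 0–8 h (wild type) or 1–9 h (deletion strains), and wells below 10% of the median growth value were excluded. Scores are Z-transformed residuals of growth-normalised luminescence from a fit against a control.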
# [2] = tested on: E. coli BW25113 micFp lux reporter
# How it was run: as §1
# [3] = tested on: E. coli BW25113 ompFp lux reporter
# How it was run: as §1
# [4] = tested on: E. coli BW25113 robp lux reporter
# How it was run: as §1
# [5] = tested on: E. coli BW25113 soxSp lux reporter
# How it was run: as §1
# [6] = tested on: E. coli BW25113 tolCp lux reporter
# How it was run: as §1
# [7] = 0.45 µg/ml, genetic background: wild type
# [8] = 0.45 µg/ml, genetic background: ΔmarA
# [9] = 0.45 µg/ml, genetic background: Δrob
# [10] = 0.45 µg/ml, genetic background: ΔsoxS
# [11] = 0.89 µg/ml, genetic background: wild type
# [12] = 0.89 µg/ml, genetic background: ΔmarA
# [13] = 0.89 µg/ml, genetic background: Δrob
# [14] = 0.89 µg/ml, genetic background: ΔsoxS
# [15] = 1.8 µg/ml, genetic background: wild type
# [16] = 1.8 µg/ml, genetic background: ΔmarA
# [17] = 1.8 µg/ml, genetic background: Δrob
# [18] = 1.8 µg/ml, genetic background: ΔsoxS
# [19] = 3.6 µg/ml, genetic background: wild type
# [20] = 3.6 µg/ml, genetic background: ΔmarA
# [21] = 3.6 µg/ml, genetic background: ΔsoxS
# [22] = 3.6 µg/ml, genetic background: Δrob
smiles,measurement,setting,value
O=C1CN(/N=C/c2ccc([N+](=O)[O-])o2)C(=O)N1 [Nitrofurantoin],promoter activity interaction Z-score,[1]; [7],0.0114 ± 0.17
same,promoter activity interaction Z-score,[1]; [8],0.119 ± 1.2
same,promoter activity interaction Z-score,[1]; [9],0.336 ± 0.34
same,promoter activity interaction Z-score,[1]; [10],0.0185 ± 0.49
same,promoter activity interaction Z-score,[1]; [11],-0.124 ± 0.043
same,promoter activity interaction Z-score,[1]; [12],0.483 ± 1.2
same,promoter activity interaction Z-score,[1]; [13],0.267 ± 0.28
same,promoter activity interaction Z-score,[1]; [14],-0.258 ± 0.11
same,promoter activity interaction Z-score,[1]; [15],0.24 ± 0.28
same,promoter activity interaction Z-score,[1]; [16],-0.0961 ± 0.62
same,promoter activity interaction Z-score,[1]; [17],0.562 ± 0.54
same,promoter activity interaction Z-score,[1]; [18],0.221 ± 0.13
same,promoter activity interaction Z-score,[1]; [19],5.63 ± 1.8
same,promoter activity interaction Z-score,[1]; [20],1.31 ± 1.1
same,promoter activity interaction Z-score,[1]; [21],1.31
same,promoter activity interaction Z-score,[2]; [7],-0.201 ± 0.35
same,promoter activity interaction Z-score,[2]; [8],-0.0627 ± 0.036
same,promoter activity interaction Z-score,[2]; [9],-0.0214 ± 0.074
same,promoter activity interaction Z-score,[2]; [10],0.0613 ± 0.061
same,promoter activity interaction Z-score,[2]; [11],-0.0281 ± 0.071
same,promoter activity interaction Z-score,[2]; [12],0.0181 ± 0.016
same,promoter activity interaction Z-score,[2]; [13],0.0629 ± 0.06
same,promoter activity interaction Z-score,[2]; [14],-0.168 ± 0.14
same,promoter activity interaction Z-score,[2]; [15],-0.0112 ± 0.03
same,promoter activity interaction Z-score,[2]; [16],-0.163 ± 0.13
same,promoter activity interaction Z-score,[2]; [17],0.113 ± 0.19
same,promoter activity interaction Z-score,[2]; [18],0.261 ± 0.17
same,promoter activity interaction Z-score,[2]; [19],-0.0667 ± 0.48
same,promoter activity interaction Z-score,[2]; [20],-0.232 ± 0.11
same,promoter activity interaction Z-score,[2]; [22],1.15 ± 0.47
same,promoter activity interaction Z-score,[2]; [21],0.96
same,promoter activity interaction Z-score,[3]; [7],-0.15 ± 0.13
same,promoter activity interaction Z-score,[3]; [8],-0.453 ± 0.32
same,promoter activity interaction Z-score,[3]; [9],-0.0497 ± 0.041
same,promoter activity interaction Z-score,[3]; [10],0.0722 ± 0.049
same,promoter activity interaction Z-score,[3]; [11],-0.0847 ± 0.24
same,promoter activity interaction Z-score,[3]; [12],-0.089 ± 0.056
same,promoter activity interaction Z-score,[3]; [13],-0.35 ± 0.18
same,promoter activity interaction Z-score,[3]; [14],-0.556 ± 0.079
same,promoter activity interaction Z-score,[3]; [15],-0.226 ± 0.099
same,promoter activity interaction Z-score,[3]; [16],-0.21 ± 0.076
same,promoter activity interaction Z-score,[3]; [17],0.603 ± 0.17
same,promoter activity interaction Z-score,[3]; [18],0.0583 ± 0.32
same,promoter activity interaction Z-score,[3]; [19],-2.5
same,promoter activity interaction Z-score,[3]; [20],1.3 ± 0.68
same,promoter activity interaction Z-score,[3]; [22],3.89
same,promoter activity interaction Z-score,[3]; [21],-0.534
same,promoter activity interaction Z-score,[4]; [7],0.114 ± 0.034
same,promoter activity interaction Z-score,[4]; [8],0.455 ± 0.074
same,promoter activity interaction Z-score,[4]; [9],0.575 ± 0.24
same,promoter activity interaction Z-score,[4]; [10],0.737 ± 0.98
same,promoter activity interaction Z-score,[4]; [11],0.053 ± 0.093
same,promoter activity interaction Z-score,[4]; [12],1.12 ± 0.13
same,promoter activity interaction Z-score,[4]; [13],-0.308 ± 0.14
same,promoter activity interaction Z-score,[4]; [14],0.326 ± 0.87
same,promoter activity interaction Z-score,[4]; [15],-0.109 ± 0.28
same,promoter activity interaction Z-score,[4]; [16],-0.423 ± 0.23
same,promoter activity interaction Z-score,[4]; [17],-0.197 ± 0.6
same,promoter activity interaction Z-score,[4]; [18],0.0845 ± 0.42
same,promoter activity interaction Z-score,[4]; [19],-0.125 ± 0.22
same,promoter activity interaction Z-score,[4]; [20],-0.424 ± 0.58
same,promoter activity interaction Z-score,[4]; [21],0.453 ± 1.5
same,promoter activity interaction Z-score,[5]; [7],0.0106 ± 0.12
same,promoter activity interaction Z-score,[5]; [8],-0.137 ± 0.086
same,promoter activity interaction Z-score,[5]; [9],-0.0668 ± 0.14
same,promoter activity interaction Z-score,[5]; [10],0.0402 ± 0.15
same,promoter activity interaction Z-score,[5]; [11],0.102 ± 0.0085
same,promoter activity interaction Z-score,[5]; [12],0.0915 ± 0.093
same,promoter activity interaction Z-score,[5]; [13],0.0454 ± 0.22
same,promoter activity interaction Z-score,[5]; [14],0.0812 ± 0.0067
same,promoter activity interaction Z-score,[5]; [15],0.0189 ± 0.12
same,promoter activity interaction Z-score,[5]; [16],-0.113 ± 0.12
same,promoter activity interaction Z-score,[5]; [17],-0.00251 ± 0.13
same,promoter activity interaction Z-score,[5]; [18],0.294 ± 0.093
same,promoter activity interaction Z-score,[5]; [19],0.367 ± 0.26
same,promoter activity interaction Z-score,[5]; [20],0.0789 ± 0.17
same,promoter activity interaction Z-score,[5]; [22],-0.00598 ± 0.3
same,promoter activity interaction Z-score,[5]; [21],0.987 ± 0.11
same,promoter activity interaction Z-score,[6]; [7],-0.752 ± 0.08
same,promoter activity interaction Z-score,[6]; [8],-0.242 ± 1.3
same,promoter activity interaction Z-score,[6]; [9],-0.5 ± 0.78
same,promoter activity interaction Z-score,[6]; [10],-0.5485 ± 0.0052
same,promoter activity interaction Z-score,[6]; [11],0.445 ± 0.35
same,promoter activity interaction Z-score,[6]; [12],0.287 ± 1.1
same,promoter activity interaction Z-score,[6]; [13],-0.164 ± 0.15
same,promoter activity interaction Z-score,[6]; [14],-0.317 ± 0.33
same,promoter activity interaction Z-score,[6]; [15],-0.711 ± 0.13
same,promoter activity interaction Z-score,[6]; [16],-0.75 ± 0.79
same,promoter activity interaction Z-score,[6]; [17],0.238 ± 0.13
same,promoter activity interaction Z-score,[6]; [18],0.385 ± 1.6
same,promoter activity interaction Z-score,[6]; [19],1.24 ± 0.17
same,promoter activity interaction Z-score,[6]; [20],-1.22 ± 0.056
same,promoter activity interaction Z-score,[6]; [22],0.356 ± 0.69
same,promoter activity interaction Z-score,[6]; [21],0.0431 ± 0.49

# Reference: the supplement of paper PMC12282887
